The full data set covers some 8,800 targets. This sample favours those with a hit. About 0.5% of all pairs of compound and target were hits.
Compound: C[C@H](Nc1ncnc2nc[nH]c12)c1cc2cccc(Cl)c2c(=O)n1-c1ccccc1 [duvelisib]
Test: log2 fold change, soluble protein after heating vs DMSO (PISA); higher = thermal stabilisation; K562 lysate, 10 uM; active = over 0.2 and 3.5 SD of the protein, either way, in both replicates (recomputed)
How it was run: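 K562 pellets were dounce-homogenised in PBS pH 7.4 containing 1 mM MgCl2, and the crude extract, at 1 mg/mL protein, was exposed to 10 μM compound for 30 min. Aliquots were heated for 3 min across 48°C-58°C, pooled, brought to 0.5% NP-40 at 4°C and spun at 21,000xg for 90 min, with the supernatant taken as soluble protein. TMTpro 16plex LC-MS/MS with equalised channel sums quantified that protein. Values are log-two fold changes in thermal stability relative to solvent controls, taken from duplicates.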

Chain of UniProt Q13111 (Q13111 whole entry, looked up): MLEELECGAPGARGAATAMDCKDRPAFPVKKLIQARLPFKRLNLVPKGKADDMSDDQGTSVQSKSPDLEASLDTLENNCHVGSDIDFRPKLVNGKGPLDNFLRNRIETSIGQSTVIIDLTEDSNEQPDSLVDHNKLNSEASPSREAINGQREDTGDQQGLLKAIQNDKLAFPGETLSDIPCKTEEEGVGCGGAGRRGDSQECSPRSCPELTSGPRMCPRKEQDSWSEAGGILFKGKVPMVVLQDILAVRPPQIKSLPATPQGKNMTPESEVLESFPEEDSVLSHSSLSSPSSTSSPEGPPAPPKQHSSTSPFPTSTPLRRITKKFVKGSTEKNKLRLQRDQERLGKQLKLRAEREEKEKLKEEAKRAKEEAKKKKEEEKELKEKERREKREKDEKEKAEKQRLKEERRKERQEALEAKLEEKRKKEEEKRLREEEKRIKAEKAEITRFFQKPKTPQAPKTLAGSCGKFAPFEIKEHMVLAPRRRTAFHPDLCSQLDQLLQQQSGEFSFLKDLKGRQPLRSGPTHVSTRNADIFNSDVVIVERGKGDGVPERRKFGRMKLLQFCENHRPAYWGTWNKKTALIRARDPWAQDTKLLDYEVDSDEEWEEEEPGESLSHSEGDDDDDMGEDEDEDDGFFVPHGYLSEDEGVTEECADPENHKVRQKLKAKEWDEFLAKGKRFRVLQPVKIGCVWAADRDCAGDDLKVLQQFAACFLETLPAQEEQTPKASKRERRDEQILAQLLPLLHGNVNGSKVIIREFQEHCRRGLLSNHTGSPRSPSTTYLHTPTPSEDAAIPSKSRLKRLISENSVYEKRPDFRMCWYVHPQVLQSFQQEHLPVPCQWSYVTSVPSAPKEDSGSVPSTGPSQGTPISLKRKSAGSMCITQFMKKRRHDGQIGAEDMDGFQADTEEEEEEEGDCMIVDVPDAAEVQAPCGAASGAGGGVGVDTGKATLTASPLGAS
Chain of UniProt Q86WA6 (Q86WA6 whole entry, looked up): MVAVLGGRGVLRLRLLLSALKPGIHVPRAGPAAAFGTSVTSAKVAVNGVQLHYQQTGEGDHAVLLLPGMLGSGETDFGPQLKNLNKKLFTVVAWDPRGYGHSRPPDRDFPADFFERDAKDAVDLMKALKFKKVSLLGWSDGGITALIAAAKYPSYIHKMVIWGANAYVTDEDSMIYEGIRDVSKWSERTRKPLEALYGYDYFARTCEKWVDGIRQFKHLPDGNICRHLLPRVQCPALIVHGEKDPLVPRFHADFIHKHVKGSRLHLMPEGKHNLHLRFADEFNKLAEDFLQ
Chain of UniProt O95319 (O95319 whole entry, looked up): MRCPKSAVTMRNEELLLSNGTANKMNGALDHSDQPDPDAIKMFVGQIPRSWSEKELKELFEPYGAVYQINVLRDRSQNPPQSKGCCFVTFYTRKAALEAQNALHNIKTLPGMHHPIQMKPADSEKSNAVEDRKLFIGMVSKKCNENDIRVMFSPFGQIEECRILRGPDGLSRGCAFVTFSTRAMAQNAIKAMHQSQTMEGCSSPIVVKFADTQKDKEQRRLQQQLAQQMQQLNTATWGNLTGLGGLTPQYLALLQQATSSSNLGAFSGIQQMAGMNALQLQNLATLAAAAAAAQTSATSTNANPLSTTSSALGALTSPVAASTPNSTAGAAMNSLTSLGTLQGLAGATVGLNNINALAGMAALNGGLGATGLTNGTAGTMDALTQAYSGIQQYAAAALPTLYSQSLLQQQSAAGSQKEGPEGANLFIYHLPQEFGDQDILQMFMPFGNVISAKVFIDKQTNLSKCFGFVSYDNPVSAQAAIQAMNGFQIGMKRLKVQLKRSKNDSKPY
Chain of UniProt Q8N5I9 (Q8N5I9 whole entry, looked up): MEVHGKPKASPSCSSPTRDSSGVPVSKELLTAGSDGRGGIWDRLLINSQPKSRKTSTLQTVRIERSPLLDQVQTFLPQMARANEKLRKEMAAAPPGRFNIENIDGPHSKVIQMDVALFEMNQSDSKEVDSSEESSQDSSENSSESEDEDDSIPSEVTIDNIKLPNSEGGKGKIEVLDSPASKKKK
Chain of UniProt P40227 (P40227 whole entry, looked up): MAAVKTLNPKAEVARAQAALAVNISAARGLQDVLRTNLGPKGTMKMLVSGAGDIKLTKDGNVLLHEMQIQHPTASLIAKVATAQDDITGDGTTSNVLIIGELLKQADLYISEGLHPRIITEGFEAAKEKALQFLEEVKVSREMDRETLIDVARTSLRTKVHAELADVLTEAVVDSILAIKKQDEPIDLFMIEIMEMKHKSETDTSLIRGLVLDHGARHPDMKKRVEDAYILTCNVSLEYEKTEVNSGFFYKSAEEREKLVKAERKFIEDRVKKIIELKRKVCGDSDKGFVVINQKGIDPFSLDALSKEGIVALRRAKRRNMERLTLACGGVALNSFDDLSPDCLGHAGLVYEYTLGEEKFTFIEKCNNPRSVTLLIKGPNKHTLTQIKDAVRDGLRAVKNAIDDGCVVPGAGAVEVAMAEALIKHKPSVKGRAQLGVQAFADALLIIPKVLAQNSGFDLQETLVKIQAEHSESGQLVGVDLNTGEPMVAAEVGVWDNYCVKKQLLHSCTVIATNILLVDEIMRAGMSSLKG
Chain of UniProt P50750 (P50750 whole entry, looked up): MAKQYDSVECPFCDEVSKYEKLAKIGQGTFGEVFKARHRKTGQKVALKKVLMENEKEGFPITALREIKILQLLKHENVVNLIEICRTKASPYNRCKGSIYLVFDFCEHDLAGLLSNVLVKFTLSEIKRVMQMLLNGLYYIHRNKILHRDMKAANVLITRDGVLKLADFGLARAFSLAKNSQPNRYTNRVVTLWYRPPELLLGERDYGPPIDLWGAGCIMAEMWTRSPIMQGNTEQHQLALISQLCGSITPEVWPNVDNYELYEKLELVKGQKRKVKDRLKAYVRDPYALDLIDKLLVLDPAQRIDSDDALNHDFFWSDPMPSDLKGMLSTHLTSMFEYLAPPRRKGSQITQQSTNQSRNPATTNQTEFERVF
Chain of UniProt P01024 (P01024 whole entry, looked up): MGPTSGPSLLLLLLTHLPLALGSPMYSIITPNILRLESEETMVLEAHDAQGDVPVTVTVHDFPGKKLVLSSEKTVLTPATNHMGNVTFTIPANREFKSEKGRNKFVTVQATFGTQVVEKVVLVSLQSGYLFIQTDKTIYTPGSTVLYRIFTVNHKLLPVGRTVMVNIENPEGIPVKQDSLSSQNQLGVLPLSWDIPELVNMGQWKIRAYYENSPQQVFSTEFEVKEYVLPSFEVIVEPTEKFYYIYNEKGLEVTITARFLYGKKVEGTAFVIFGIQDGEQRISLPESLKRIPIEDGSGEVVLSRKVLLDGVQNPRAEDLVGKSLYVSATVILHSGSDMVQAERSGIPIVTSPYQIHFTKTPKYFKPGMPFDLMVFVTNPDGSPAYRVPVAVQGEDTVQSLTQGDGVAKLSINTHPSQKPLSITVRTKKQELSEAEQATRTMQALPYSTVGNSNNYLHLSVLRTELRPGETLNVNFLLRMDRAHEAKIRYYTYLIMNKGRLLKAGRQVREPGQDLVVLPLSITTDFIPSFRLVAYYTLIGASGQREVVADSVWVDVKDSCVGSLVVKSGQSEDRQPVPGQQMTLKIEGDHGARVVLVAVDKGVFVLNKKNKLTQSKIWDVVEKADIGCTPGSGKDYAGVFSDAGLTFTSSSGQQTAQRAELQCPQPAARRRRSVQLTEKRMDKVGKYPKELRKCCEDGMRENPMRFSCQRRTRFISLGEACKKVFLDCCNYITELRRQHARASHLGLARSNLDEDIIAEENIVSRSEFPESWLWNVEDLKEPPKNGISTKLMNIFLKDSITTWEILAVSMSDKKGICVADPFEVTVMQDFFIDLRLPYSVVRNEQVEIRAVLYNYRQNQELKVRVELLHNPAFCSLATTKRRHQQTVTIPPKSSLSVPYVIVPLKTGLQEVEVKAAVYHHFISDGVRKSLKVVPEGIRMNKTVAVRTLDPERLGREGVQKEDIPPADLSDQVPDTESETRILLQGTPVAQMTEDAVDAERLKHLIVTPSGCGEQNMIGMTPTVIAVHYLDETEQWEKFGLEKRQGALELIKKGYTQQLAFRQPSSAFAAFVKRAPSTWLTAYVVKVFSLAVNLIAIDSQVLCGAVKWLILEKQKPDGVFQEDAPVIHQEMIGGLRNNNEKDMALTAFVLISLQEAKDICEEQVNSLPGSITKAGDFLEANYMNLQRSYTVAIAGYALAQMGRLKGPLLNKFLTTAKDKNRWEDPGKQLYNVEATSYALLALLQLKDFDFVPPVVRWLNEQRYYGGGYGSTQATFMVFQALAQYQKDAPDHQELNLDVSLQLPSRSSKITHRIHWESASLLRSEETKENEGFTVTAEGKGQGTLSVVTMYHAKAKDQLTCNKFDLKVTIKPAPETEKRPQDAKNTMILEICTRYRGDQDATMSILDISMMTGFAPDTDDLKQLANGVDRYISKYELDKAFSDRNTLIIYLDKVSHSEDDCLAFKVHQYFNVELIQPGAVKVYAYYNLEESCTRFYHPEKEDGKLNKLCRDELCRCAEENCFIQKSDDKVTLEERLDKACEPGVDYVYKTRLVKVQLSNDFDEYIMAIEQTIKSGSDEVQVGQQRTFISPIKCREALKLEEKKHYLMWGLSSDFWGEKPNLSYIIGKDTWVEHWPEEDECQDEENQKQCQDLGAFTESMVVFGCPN
Chain of UniProt Q96LT7 (Q96LT7 whole entry, looked up): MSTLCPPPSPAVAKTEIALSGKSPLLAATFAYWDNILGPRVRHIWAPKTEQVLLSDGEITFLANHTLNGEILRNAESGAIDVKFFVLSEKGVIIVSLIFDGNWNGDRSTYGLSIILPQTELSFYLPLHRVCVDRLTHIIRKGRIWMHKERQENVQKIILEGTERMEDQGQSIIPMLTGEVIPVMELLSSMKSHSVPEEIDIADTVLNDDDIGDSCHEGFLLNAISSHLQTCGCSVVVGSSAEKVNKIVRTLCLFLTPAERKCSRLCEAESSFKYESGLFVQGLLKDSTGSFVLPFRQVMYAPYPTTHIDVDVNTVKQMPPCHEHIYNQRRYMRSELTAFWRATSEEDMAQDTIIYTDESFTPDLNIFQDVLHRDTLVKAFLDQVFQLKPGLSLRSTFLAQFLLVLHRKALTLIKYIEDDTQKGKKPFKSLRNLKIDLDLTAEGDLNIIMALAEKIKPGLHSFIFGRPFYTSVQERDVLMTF

log2 fold change, inactive:
AURKAIP1 (UniProt Q9NWT8) 0.012
CDC42BPA isoform 6 (UniProt Q5VT25) -0.007
BMS1 (UniProt Q14692) -0.036
ATP9B (UniProt O43861) -0.005
BUD23 isoform 3 (UniProt O43709) 0.025
ATXN2 (UniProt F8WB05) -0.065
ATP11A (UniProt P98196) 0.081
C8orf37 (UniProt Q96NL8) 0.046
CELF2 isoform 3 (UniProt O95319) -0.001
CDS2 (UniProt O95674) 0.088
CAMLG (UniProt P49069) -0.001
CAPNS1 (UniProt P04632) -0.015
C12orf45 (UniProt Q8N5I9) -0.014
CDK9 isoform 2 (UniProt P50750) -0.026
CCPG1 isoform 5 (UniProt Q9ULG6) 0.006
CELF1 isoform 4 (UniProt Q92879) -0.036
CDC42EP4 (UniProt Q9H3Q1) -0.029
BLOC1S6 (UniProt Q9UL45) 0.021
CCNB2 (UniProt O95067) 0.032
CASP3 (UniProt P42574) 0.007
CHAC2 (UniProt Q8WUX2) 0.038
CBX5 (UniProt P45973) -0.036
ATG7 (UniProt O95352) 0
CHAF1A (UniProt Q13111) -0.035
C9orf72 (UniProt Q96LT7) -0.072
ATRIP (UniProt Q8WXE1) -0.016
CAMK2G isoform 8 (UniProt Q13555) -0.083
CCT6A (UniProt P40227) -0.004
C2CD5 isoform 3 (UniProt Q86YS7) -0.009
CHCHD4 isoform 2 (UniProt Q8N4Q1) 0.022
C19orf54 (UniProt Q5BKX5) -0.076
BPHL (UniProt Q86WA6) 0.061
CCNB1 (UniProt P14635) 0.033
CDK11B (UniProt P21127) 0
C3 (UniProt P01024) -0.073
CASC4 (UniProt Q6P4E1) 0.051
BRD2 isoform 2 (UniProt P25440) -0.007
CDAN1 (UniProt Q8IWY9) 0.026
CCDC85B (UniProt Q15834) 0.081
CARS isoform 3 (UniProt P49589) -0.015

Reference: the supplement of paper PMC10849652
